This is part of a sample that, as a whole, favours compounds with a hit. Of some 79,000 tested, about 15% had one in any assay. Unmarked numbers belong to inactive results. Active and inactive are the calls of the source. Cut-off read from the data, not from the text of the source: active = growth inhibition above about 70%; inactive = the rest.
Columns and labels:
[1] = NCI Yeast Anticancer Drug Screen. Data for the rad14 strain (AID 159);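 note: 0% = growth of vehicle-treated control cultures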; conditions: S. cerevisiae rad14 strain growth inhibition, stronger effect = higher value
Summary of the method: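 Vehicle-treated cultures served as the baseline for growth inhibition of a DNA repair-mutant yeast strain exposed to each compound.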

[2] = NCI Yeast Anticancer Drug Screen. Data for the sgs1 mgt1 strain (AID 161);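 note: 0% = growth of cultures given vehicle only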; conditions: S. cerevisiae sgs1 mgt1 strain, stronger effect = higher value
Summary of the method: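 Percent growth inhibition was derived by comparing compound-exposed mutant yeast with vehicle-exposed cultures. The strain carries alterations in DNA damage repair.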

[3] = NCI Yeast Anticancer Drug Screen. Data for the CLN2oe strain (AID 163);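 note: 0% = growth of vehicle-only control cultures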; conditions: S. cerevisiae CLN2oe strain, stronger effect = higher value
Summary of the method: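 Values reflect how much compound exposure reduced yeast growth, referenced to vehicle-exposed cells. Assay organism is a strain with a defined genetic change affecting cell-cycle control.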

[4] = NCI Yeast Anticancer Drug Screen. Data for the cln2 rad14 strain (AID 165);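 note: 0% = growth equal to vehicle treated cultures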; conditions: S. cerevisiae cln2 rad14 strain, stronger effect = higher value
Summary of the method: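 Relative to vehicle controls, growth inhibition of compound-treated cln2 rad14 yeast was recorded.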

[5] = NCI Yeast Anticancer Drug Screen. Data for the bub3 strain (AID 167); conditions: S. cerevisiae bub3 mutant strain, stronger effect = higher value
Summary of the method: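 Inhibition values come from growth of compound-treated mutant yeast normalised to vehicle-treated controls.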

[6] = NCI Yeast Anticancer Drug Screen. Data for the wt2 strain (AID 169);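 note: 0% = growth of vehicle-treated yeast cultures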; conditions: S. cerevisiae wt2 strain growth inhibition, stronger effect = higher value
Summary of the method: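 Values express reduction in yeast growth under compound treatment, referenced to vehicle-treated cells.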

[7] = NCI Yeast Anticancer Drug Screen. Data for the mlh1 strain (AID 171);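 note: 0% = growth of vehicle-treated control cultures of the same strain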; conditions: S. cerevisiae mlh1 strain growth inhibition, stronger effect = higher value
Summary of the method: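 Steps: expose the defined-mutant yeast strain to compound; expose a parallel culture to vehicle; measure growth; express compound effect as inhibition relative to the vehicle culture.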

[8] = NCI Yeast Anticancer Drug Screen. Data for the sgs1 strain (AID 173);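 note: 0% = growth of vehicle-only control cultures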; conditions: S. cerevisiae sgs1 mutant, stronger effect = higher value
Summary of the method: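 Treat defined-mutant yeast with compound; measure growth; calculate inhibition relative to vehicle-treated cells.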

[9] = NCI Yeast Anticancer Drug Screen. Data for the mlh1 rad18 strain (AID 175); conditions: S. cerevisiae mlh1 rad18 strain growth inhibition, stronger effect = higher value
Summary of the method: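 Test agents were incubated with a yeast strain of defined genotype (DNA damage repair defect). Inhibition of growth was derived by comparison with vehicle-exposed cultures.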

[10] = NCI Yeast Anticancer Drug Screen. Data for the rad18 strain (AID 177); conditions: S. cerevisiae rad18 mutant growth inhibition, stronger effect = higher value
Summary of the method: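 A genetically defined yeast mutant impaired in DNA damage repair was treated with test compounds, then its growth was measured against cultures receiving vehicle alone.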

[11] = NCI Yeast Anticancer Drug Screen. Data for the rad52 strain (AID 147);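 note: 0% = growth of vehicle-treated control cultures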; conditions: S. cerevisiae rad52 mutant growth inhibition, stronger effect = higher value
Summary of the method: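 Screen used a yeast mutant impaired in DNA repair. After compound exposure, growth was measured. Values reflect inhibition compared with vehicle-treated cells.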

[12] = NCI Yeast Anticancer Drug Screen. Data for the wt1 strain (AID 149);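 note: 0% = growth of vehicle-treated wt1 cultures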; conditions: S. cerevisiae wt1 strain (SPY 50644) growth inhibition, stronger effect = higher value
Summary of the method: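 Vehicle-normalised growth inhibition; strain wt1; compound exposure.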

[13] = NCI Yeast Anticancer Drug Screen. Data for the rad50EPP+ strain (AID 151);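 note: 0% = growth of vehicle-treated control cultures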; conditions: S. cerevisiae rad50 mutant strain, stronger effect = higher value
Summary of the method: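 Exposing the rad50EPP+ strain to each compound, growth was compared with vehicle-only cultures to give inhibition.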

[14] = NCI Yeast Anticancer Drug Screen. Data for the rad50 strain (AID 155);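 note: 0% = growth of vehicle-only cultures of the same strain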; conditions: S. cerevisiae rad50 strain growth inhibition, stronger effect = higher value
Summary of the method: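 A DNA repair-deficient yeast mutant serves as the test organism; compound-induced growth inhibition is calculated against vehicle-treated cells.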

[15] = NCI Yeast Anticancer Drug Screen. Data for the mec2-1 strain (AID 157); conditions: S. cerevisiae mec2-1 strain, stronger effect = higher value
Summary of the method: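 Readout is yeast growth inhibition, normalised to vehicle-treated controls, in the mec2-1 strain exposed to compound.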

[16] = at 5.0 µM (retest, dose inferred, filed as 0.5)
[17] = at 50.0 µM (retest, dose inferred, filed as 5.0)

## Cc1ccc(Nc2c3c(c(C#N)c4nc5ccccc5n24)CCCC3)cc1
[1]; at 100.0 µM
  growth inhibition: 36%
[2]; [16]
  growth inhibition: 16%
[2]; [17]
  growth inhibition: 30%
[2]; at 50.0 µM
  growth inhibition: 74.5% (active)
[3]; at 1.2 µM
  growth inhibition: 20%
[3]; at 3.7 µM
  growth inhibition: 34%
[3]; at 11.0 µM
  growth inhibition: 21%
[3]; at 33.0 µM
  growth inhibition: 70% (active)
[3]; at 100.0 µM
  growth inhibition: 62%
[4]; [16]
  growth inhibition: 21%
[4]; [17]
  growth inhibition: 14%
[4]; at 50.0 µM
  growth inhibition: 72.8% (active)
[5]; at 1.2 µM
  growth inhibition: 8%
[5]; at 3.7 µM
  growth inhibition: 15%
[5]; [16]
  growth inhibition: 26%
[5]; at 11.0 µM
  growth inhibition: 23%
[5]; at 33.0 µM
  growth inhibition: 74% (active)
[5]; [17]
  growth inhibition: 34%
[5]; at 50.0 µM
  growth inhibition: 78.8% (active)
[5]; at 100.0 µM
  growth inhibition: 76% (active)
[6]; at 1.2 µM
  growth inhibition: 4%
[6]; at 3.7 µM
  growth inhibition: -8%
[6]; at 11.0 µM
  growth inhibition: 59%
[6]; at 33.0 µM
  growth inhibition: 74% (active)
[6]; at 100.0 µM
  growth inhibition: 72% (active)
[7]; at 1.2 µM
  growth inhibition: -5%
[7]; at 3.7 µM
  growth inhibition: 15%
[7]; at 11.0 µM
  growth inhibition: 22%
[7]; at 33.0 µM
  growth inhibition: 78% (active)
[7]; at 100.0 µM
  growth inhibition: 78% (active)
[8]; at 1.2 µM
  growth inhibition: 30%
[8]; at 3.7 µM
  growth inhibition: 34%
[8]; at 11.0 µM
  growth inhibition: 29%
[8]; at 33.0 µM
  growth inhibition: 77% (active)
[8]; at 100.0 µM
  growth inhibition: 81% (active)
[9]; [16]
  growth inhibition: 28%
[9]; [17]
  growth inhibition: 68%
[9]; at 50.0 µM
  growth inhibition: 6.1%
[10]; at 1.2 µM
  growth inhibition: 6%
[10]; at 3.7 µM
  growth inhibition: 27%
[10]; at 11.0 µM
  growth inhibition: 38%
[10]; at 33.0 µM
  growth inhibition: 75% (active)
[10]; at 100.0 µM
  growth inhibition: 72% (active)

## Cc1ccc(I)cc1N=C=S
[11]; at 1.2 µM
  growth inhibition: -5%
[11]; at 3.7 µM
  growth inhibition: 6%
[11]; at 11.0 µM
  growth inhibition: 22%
[11]; at 33.0 µM
  growth inhibition: 82% (active)
[11]; at 100.0 µM
  growth inhibition: 99% (active)
[12]; at 1.2 µM
  growth inhibition: -12%
[12]; at 3.7 µM
  growth inhibition: -14%
[12]; at 11.0 µM
  growth inhibition: -9%
[12]; at 33.0 µM
  growth inhibition: 74% (active)
[12]; at 100.0 µM
  growth inhibition: 99% (active)
[13]; at 1.2 µM
  growth inhibition: 15%
[13]; at 3.7 µM
  growth inhibition: 36%
[13]; at 11.0 µM
  growth inhibition: 63%
[13]; at 33.0 µM
  growth inhibition: 96% (active)
[13]; at 100.0 µM
  growth inhibition: 99% (active)
[14]; at 1.2 µM
  growth inhibition: 8%
[14]; at 3.7 µM
  growth inhibition: 6%
[14]; [16]
  growth inhibition: 32%
[14]; at 11.0 µM
  growth inhibition: 25%
[14]; at 33.0 µM
  growth inhibition: 94% (active)
[14]; [17]
  growth inhibition: 62%
[14]; at 50.0 µM
  growth inhibition: 79.1% (active)
[14]; at 100.0 µM
  growth inhibition: 99% (active)
[15]; at 1.2 µM
  growth inhibition: -4%
[15]; at 3.7 µM
  growth inhibition: 8%
[15]; [16]
  growth inhibition: 48%
[15]; at 11.0 µM
  growth inhibition: 8%
[15]; at 33.0 µM
  growth inhibition: 82% (active)
[15]; [17]
  growth inhibition: 62%
[15]; at 50.0 µM
  growth inhibition: 56.9%
[15]; at 100.0 µM
  growth inhibition: 99% (active)
[1]; at 1.2 µM
  growth inhibition: -11%
[1]; at 3.7 µM
  growth inhibition: -10%
[1]; at 11.0 µM
  growth inhibition: 11%
[1]; at 33.0 µM
  growth inhibition: 94% (active)
[1]; at 100.0 µM
  growth inhibition: 99% (active)
[2]; [16]
  growth inhibition: 0%
[2]; [17]
  growth inhibition: 100% (active)
[4]; [16]
  growth inhibition: 52%
[4]; [17]
  growth inhibition: 100% (active)
[5]; at 1.2 µM
  growth inhibition: 7%
[5]; at 3.7 µM
  growth inhibition: 28%
[5]; [16]
  growth inhibition: 7%
[5]; at 11.0 µM
  growth inhibition: 37%
[5]; at 33.0 µM
  growth inhibition: 96% (active)
[5]; [17]
  growth inhibition: 100% (active)
[5]; at 100.0 µM
  growth inhibition: 99% (active)
[6]; at 1.2 µM
  growth inhibition: -21%
[6]; at 3.7 µM
  growth inhibition: -12%
[6]; at 11.0 µM
  growth inhibition: 4%
[6]; at 33.0 µM
  growth inhibition: 82% (active)
[6]; at 100.0 µM
  growth inhibition: 99% (active)
[7]; at 1.2 µM
  growth inhibition: 28%
[7]; at 3.7 µM
  growth inhibition: 28%
[7]; at 11.0 µM
  growth inhibition: 44%
[7]; at 33.0 µM
  growth inhibition: 93% (active)
[7]; at 100.0 µM
  growth inhibition: 99% (active)
[8]; at 1.2 µM
  growth inhibition: 6%
[8]; at 3.7 µM
  growth inhibition: 2%
[8]; at 11.0 µM
  growth inhibition: 18%
[8]; at 33.0 µM
  growth inhibition: 83% (active)
[8]; at 100.0 µM
  growth inhibition: 99% (active)
[9]; [16]
  growth inhibition: 35%
[9]; [17]
  growth inhibition: 50%
[9]; at 50.0 µM
  growth inhibition: 63.1%
[10]; at 1.2 µM
  growth inhibition: 10%
[10]; at 3.7 µM
  growth inhibition: 24%
[10]; at 11.0 µM
  growth inhibition: 41%
[10]; at 33.0 µM
  growth inhibition: 86% (active)
[10]; at 100.0 µM
  growth inhibition: 99% (active)

Reference: PubChem BioAssay (NCI)
